Consider 37 compounds from PubChem BioAssay (NCI).

Molecules are shown by their SMILES. About 83,000 compounds went through this panel and 20% of them were active in at least one assay; those are over-represented in the sample as a whole.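 Growth was measured after 48 h exposure to one concentration of compound in 96-well plates. Values under 10 count as active.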 Calls of active or inactive are those of the source.

The subject of one test is NCI-H522 lung. In words: NCI-60 one-dose screen, 48 h (100 = growth as untreated, 0 = no growth, -100 = all killed). Particulars: 10 µM unless noted.
In the case of `CO[C@H](C(=O)O)[C@@H]1Cc2cc3cc(OC4CC(OC5CC(O)C(O)C(C)O5)C(O)C(C)O4)c(C)c(O)c3c(O)c2C(=O)[C@H]1OC1CC(OC2CC(OC3CC(C)(O)C(O)C(C)O3)C(O)C(C)O2)C(O)C(C)O1` (some centres not stated), the growth is -3.78% (active).
`O=C(Nc1ccc(Cl)cc1)Nc1nccs1`: the growth was -32.3% (active).
On the same count and under the same terms, the result for `CCn1cnc2c(Nc3cccc(Cl)c3)nc(N[C@@H]3CCCC[C@@H]3N)nc21` reads -32.4% (active); that for `C[C@]12CC[C@H]3[C@@H](CC4SC(N)=NC45C/C(=N/NC(N)=O)CC[C@]35C)[C@@H]1CCC2=O` (some centres not stated), -18.6% (active).
`Fc1ccc(N2COOC3(OOC2)C2CC4CC(C2)CC3C4)cc1`: the growth was 85.2% (inactive).
`C[C@@]1(CCCCCCCCCc2ccc(O)cc2)C[C@]2(C)OC(=O)C[C@@H]2OO1`: the growth was 90% (inactive).
For `[Cl][Hg][n]1c(-c2ccco2)nc2ccccc21`, the growth is 85.7% (inactive).
Take `CN1C(=O)N[C@H]2[C@@H]3NC(=O)c4ccc(Br)n4[C@@H]3C[C@]21O`: the growth was -38.2% (active).
Still for that read-out and setting: to `C=CC[PH+](c1ccccc1)c1ccccc1.C=CC[PH+](c1ccccc1)c1ccccc1.[Cl][Pt][Cl]` belongs 9.41% (active); to `CC[C@H](C)[C@H](NC(=O)C12CC(NC(C)=O)(C1)C2)C(=O)N(C)[C@H](C[C@@H](OC(C)=O)c1nc(C(=O)N[C@@H](Cc2ccccc2)C[C@H](C)C(=O)OC)cs1)C(C)C`, 1.64% (active).
For the compound `O=C1C=C(N2C3C4CCC(C4)C32)C(=O)C=C1c1ccccc1` (configuration not stated), the growth was 51% (inactive).
The same measure, in the same setting: to `CCn1c2ccccc2c2cc(C(=O)c3cccc4c3CCCN4)ccc21` belongs 115% (inactive); to `Nc1cc2nc3ccccc3nc2cc1N`, 79.8% (inactive); to `CCOC(=O)C(Cc1ccc(N(CCCl)CCCl)cc1)NC(=O)C(CC(C)C)NC(C)=O` (configuration not stated), -73.1% (active).
On to `COC(=O)CCc1c[nH]c2ccc(N(CCCl)CCCl)cc12`, for which the growth was 42.3% (inactive).
Take `Clc1cccc(Cl)c1Cl`: the growth is 65.1% (inactive).
On the same count and under the same terms, to `COc1cc([N+](=O)[O-])c2nc(C)ccc2c1[N+](=O)[O-]` belongs 87.2% (inactive); to `O=C(CC1(O)C(=O)N(Cc2ccccc2)c2ccc(F)cc21)c1ccc(C(=O)NCC2CCC3(CC2)OOC2(CCCCC2)OO3)cc1` (configuration not stated), -43.1% (active).
As for `O=C(CCl)c1ccc([N+](=O)[O-])o1`, the growth was -56.7% (active).
With `C[S+]1C=Cc2ccccc2C1c1ccc(Cl)cc1` (configuration not stated), the growth is 18.9% (inactive).
On the same count and under the same terms, the result for `COC(=O)[C@@H](C)C[C@H](Cc1ccc2ccccc2c1)NC(=O)c1csc([C@@H](C[C@H](C(C)C)N(C)C(=O)[C@@H](NC(=O)[C@H]2CCCCN2C)C(C)C)OC(C)=O)n1` reads 22.2% (inactive); that for `O=P(N1CC1)(N1CC1)N1CCc2ccccc21`, 109% (inactive); that for `O=C1Nc2ccccc2C2c3cccn3-c3ccccc3CN12` (configuration not stated), -7.83% (active).
As to `COC(=O)[C@@]1(O)C[C@H]2O[C@]1(C)n1c3ccccc3c3c4c(c5c6ccccc6n2c5c31)C(=O)NC4`, the growth is -59.2% (active).
Same read-out and setting: to `NC(=S)c1cn(C2OC(CO)C(O)C2O)c2ncnc(N)c12` (configuration not stated) belongs -38.6% (active); to `CC[C@H](C)[C@H](NC(=O)c1cccn1C)C(=O)N(C)[C@H](C[C@@H](OC(C)=O)c1nc(C(=O)N[C@@H](Cc2ccccc2)C[C@H](C)C(=O)OC)cs1)C(C)C`, -19.3% (active); to `OCc1ccc2c(c1)OCO2`, 90.8% (inactive).
For `C[n+]1c(/C=C/c2ccc(N(CCCl)CCCl)cc2)sc2ccccc21`, the growth is 16.4% (inactive).
Consider `ClCCN(CCCl)Cc1ccc(Nc2ccnc3cc(Cl)ccc23)cc1`, for which the growth was -34.7% (active).
The same measure, in the same setting: to `Fc1ccc2c(c1)c(-c1nc(-c3c[nH]c4ncccc34)cs1)cn2CCN1CCOCC1` belongs 44.5% (inactive); to `COc1cc2c(=O)n(C3CCCCCCC3)c3c4cc[nH]c4ncc3c2cc1OC`, 48.8% (inactive); to `Cn1cc(-c2csc(-c3cn(CCN4CCOCC4)c4ccc(F)cc34)n2)c2cccnc21`, -0.645% (active).
As to `O=C(CC1(O)C(=O)Nc2ccc(Br)cc21)c1ccc(C(=O)NCC2CCC3(CC2)OOC2(CCCCC2)OO3)cc1` (configuration not stated), the growth is 6.67% (active).
For the compound `COc1cc(/C=N/C2=C(C#N)C(c3ccco3)c3c(c4cc(C)ccc4oc3=O)O2)cc(OC)c1OC` (configuration not stated), the growth was 40.3% (inactive).
The same measure, in the same setting: to `CC1(C)N=C(N)N=C(N)N1c1ccc(CCCCc2ccc(Cl)c(S(=O)(=O)F)c2)c(Cl)c1` belongs -14.7% (active).
For `CC12CCC3C(CCC4Cc5[nH]c6ccccc6c5CC43C)C1CCC2O` (configuration not stated), the growth was 26.4% (inactive).
With `COC(=O)[C@@H](C)C[C@H](Cc1ccccc1)NC(=O)c1csc([C@@H](C[C@H](C(C)C)N(C)C(=O)[C@@H](NC(=O)[C@H]2CCCCN2C)C(C(F)(F)F)C(F)(F)F)OC(C)=O)n1`, the growth is -8.2% (active).

A further test relates to A549/ATCC NSCLC. The description is as above. Particulars: 10 µM unless noted.
Take `CO[C@H](C(=O)O)[C@@H]1Cc2cc3cc(OC4CC(OC5CC(O)C(O)C(C)O5)C(O)C(C)O4)c(C)c(O)c3c(O)c2C(=O)[C@H]1OC1CC(OC2CC(OC3CC(C)(O)C(O)C(C)O3)C(O)C(C)O2)C(O)C(C)O1` (some centres not stated): the growth is 13.7% (inactive).
As to `O=C(Nc1ccc(Cl)cc1)Nc1nccs1`, the growth was 38.6% (inactive).
Take `CCn1cnc2c(Nc3cccc(Cl)c3)nc(N[C@@H]3CCCC[C@@H]3N)nc21`: the growth is -7.67% (active).
Regarding `C[C@]12CC[C@H]3[C@@H](CC4SC(N)=NC45C/C(=N/NC(N)=O)CC[C@]35C)[C@@H]1CCC2=O` (some centres not stated), the growth is 0.923% (active).
On the same count and under the same terms, the result for `Fc1ccc(N2COOC3(OOC2)C2CC4CC(C2)CC3C4)cc1` reads 90.2% (inactive); that for `[Cl][Hg][n]1c(-c2ccco2)nc2ccccc21`, 100% (inactive).
For `CN1C(=O)N[C@H]2[C@@H]3NC(=O)c4ccc(Br)n4[C@@H]3C[C@]21O`, the growth was -9.09% (active).
Still for that read-out and setting: the result for `C=CC[PH+](c1ccccc1)c1ccccc1.C=CC[PH+](c1ccccc1)c1ccccc1.[Cl][Pt][Cl]` reads 88.2% (inactive); that for `CC[C@H](C)[C@H](NC(=O)C12CC(NC(C)=O)(C1)C2)C(=O)N(C)[C@H](C[C@@H](OC(C)=O)c1nc(C(=O)N[C@@H](Cc2ccccc2)C[C@H](C)C(=O)OC)cs1)C(C)C`, 22.6% (inactive); that for `O=C1C=C(N2C3C4CCC(C4)C32)C(=O)C=C1c1ccccc1` (configuration not stated), 94.9% (inactive).
For the compound `CCn1c2ccccc2c2cc(C(=O)c3cccc4c3CCCN4)ccc21`, the growth was 106% (inactive).
Take `Nc1cc2nc3ccccc3nc2cc1N`: the growth was 80.1% (inactive).
Turning to `CCOC(=O)C(Cc1ccc(N(CCCl)CCCl)cc1)NC(=O)C(CC(C)C)NC(C)=O` (configuration not stated), the growth is 49.4% (inactive).
With `COC(=O)CCc1c[nH]c2ccc(N(CCCl)CCCl)cc12`, the growth was 44% (inactive).
The same measure, in the same setting: to `Clc1cccc(Cl)c1Cl` belongs 85.9% (inactive); to `COc1cc([N+](=O)[O-])c2nc(C)ccc2c1[N+](=O)[O-]`, 107% (inactive).
In the case of `O=C(CC1(O)C(=O)N(Cc2ccccc2)c2ccc(F)cc21)c1ccc(C(=O)NCC2CCC3(CC2)OOC2(CCCCC2)OO3)cc1` (configuration not stated), the growth is -52.4% (active).
For `O=C(CCl)c1ccc([N+](=O)[O-])o1`, the growth was 106% (inactive).
Take `C[S+]1C=Cc2ccccc2C1c1ccc(Cl)cc1` (configuration not stated): the growth is 78.9% (inactive).
Same read-out and setting: the result for `COC(=O)[C@@H](C)C[C@H](Cc1ccc2ccccc2c1)NC(=O)c1csc([C@@H](C[C@H](C(C)C)N(C)C(=O)[C@@H](NC(=O)[C@H]2CCCCN2C)C(C)C)OC(C)=O)n1` reads 47.5% (inactive); that for `O=P(N1CC1)(N1CC1)N1CCc2ccccc21`, 101% (inactive).
On to `O=C1Nc2ccccc2C2c3cccn3-c3ccccc3CN12` (configuration not stated), for which the growth was 34.4% (inactive).
The same measure, in the same setting: the result for `COC(=O)[C@@]1(O)C[C@H]2O[C@]1(C)n1c3ccccc3c3c4c(c5c6ccccc6n2c5c31)C(=O)NC4` reads -39.7% (active); that for `NC(=S)c1cn(C2OC(CO)C(O)C2O)c2ncnc(N)c12` (configuration not stated), 4.83% (active).
Regarding `CC[C@H](C)[C@H](NC(=O)c1cccn1C)C(=O)N(C)[C@H](C[C@@H](OC(C)=O)c1nc(C(=O)N[C@@H](Cc2ccccc2)C[C@H](C)C(=O)OC)cs1)C(C)C`, the growth is 14.4% (inactive).
Turning to `OCc1ccc2c(c1)OCO2`, the growth was 92.5% (inactive).
The same measure, in the same setting: to `C[n+]1c(/C=C/c2ccc(N(CCCl)CCCl)cc2)sc2ccccc21` belongs 40.2% (inactive); to `ClCCN(CCCl)Cc1ccc(Nc2ccnc3cc(Cl)ccc23)cc1`, 39.2% (inactive); to `Fc1ccc2c(c1)c(-c1nc(-c3c[nH]c4ncccc34)cs1)cn2CCN1CCOCC1`, 52.1% (inactive).
As to `COc1cc2c(=O)n(C3CCCCCCC3)c3c4cc[nH]c4ncc3c2cc1OC`, the growth was 25.4% (inactive).
Consider `O=C(CC1(O)C(=O)Nc2ccc(Br)cc21)c1ccc(C(=O)NCC2CCC3(CC2)OOC2(CCCCC2)OO3)cc1` (configuration not stated), for which the growth was 36.7% (inactive).
For `COc1cc(/C=N/C2=C(C#N)C(c3ccco3)c3c(c4cc(C)ccc4oc3=O)O2)cc(OC)c1OC` (configuration not stated), the growth is 99.5% (inactive).
In the case of `CC1(C)N=C(N)N=C(N)N1c1ccc(CCCCc2ccc(Cl)c(S(=O)(=O)F)c2)c(Cl)c1`, the growth is 15.4% (inactive).
On the same count and under the same terms, the result for `CC12CCC3C(CCC4Cc5[nH]c6ccccc6c5CC43C)C1CCC2O` (configuration not stated) reads 41.5% (inactive); that for `COC(=O)[C@@H](C)C[C@H](Cc1ccccc1)NC(=O)c1csc([C@@H](C[C@H](C(C)C)N(C)C(=O)[C@@H](NC(=O)[C@H]2CCCCN2C)C(C(F)(F)F)C(F)(F)F)OC(C)=O)n1`, 12.8% (inactive).
